Beta2AR agonist: activates human beta-2 adrenergic receptor causing internalization; P07550; AID 504454; response, % (concentration not given with the values); Am2.2-beta2AR cells, FAP receptor internalization, flow cytometry; actives 0.43% (n = 340,000);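 active = response above a set limit, near 3 SD of response in nonfluorescent compounds, cut at about 42% in these data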
Target sequence (P07550 whole entry, looked up): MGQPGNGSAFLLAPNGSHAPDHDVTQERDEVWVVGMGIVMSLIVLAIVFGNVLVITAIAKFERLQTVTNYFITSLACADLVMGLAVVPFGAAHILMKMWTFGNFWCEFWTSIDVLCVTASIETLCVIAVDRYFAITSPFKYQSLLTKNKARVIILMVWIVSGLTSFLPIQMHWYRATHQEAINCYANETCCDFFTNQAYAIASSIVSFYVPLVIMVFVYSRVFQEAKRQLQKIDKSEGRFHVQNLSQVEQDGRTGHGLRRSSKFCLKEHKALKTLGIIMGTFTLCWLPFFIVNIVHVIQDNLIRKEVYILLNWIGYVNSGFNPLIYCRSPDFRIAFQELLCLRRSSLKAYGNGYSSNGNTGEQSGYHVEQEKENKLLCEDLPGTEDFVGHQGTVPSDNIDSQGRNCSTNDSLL
Bfl-1 A1 inh: inhibitors of the anti-apoptotic protein A1, read as caspase activation | MEF A1-2A-BIM cells, Caspase-Glo 3/7 luminescence, 3 h; percent of clofoctol response, vehicle zero | caspase activation, % (no concentration beside the values) | actives 0.066% (n = 330,000);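 active = over half of replicate activation scores above 10%, or exactly half above 10 with the replicate mean above 10; inconclusive = replicate mean below 10 yet half the replicates above 10; inactive = over half of replicates below 10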
Dyrk1A ADPGlo: Dyrk1A (rat) kinase inhibition; Q63470; ADP-Glo luminescence, NFATc1 peptide; inhibition, % at 12.5 µM; actives 0.43% (n = 310,000); in the data active = inhibition above about 50%;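 note: plate controls were vehicle with enzyme for no effect and no enzyme for full effect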
dFosB act: activators of mouse delta FosB homodimer; purified delta FosB, TAMRA-CDK5 oligo fluorescence polarization; percent of positive-control signal above neutral wells; activation, % at 25 µM; actives 0.99% (n = 340,000); AID 493131;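 active = mean activation above about 17%, with every replicate also reaching it, limit read from the data, passing the limit was not always enough; inconclusive = only one of the two conditions met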
Numbers without * were called inactive. Rows were chosen to be rich in hits. Some 1.6% of all compounds tested hit in one or more screens of this group.

What do the screens show for `O=C(Nc1ccc(Cl)cc1Cl)c1cccc(N2C(=O)C=CC2=O)c1`?
Beta2AR agonist: 70.6*; Bfl-1 A1 inh: 13.9*; Dyrk1A ADPGlo: -1.2; dFosB act: -9.2

How did CS(=O)(=O)c1nc(-c2ccc(F)cc2)cc(C(F)(F)F)n1 do in these assays?
Beta2AR agonist: 72.8*; Dyrk1A ADPGlo: 1.2; dFosB act: -7.5

What do the screens show for `CC(C)(C)c1ccc(C2CC2C(=O)N/N=C\c2ccc[nH]2)cc1` (stereo not drawn)?
Beta2AR agonist: 54.0*; Bfl-1 A1 inh: 0.0; Dyrk1A ADPGlo: 1.8; dFosB act: -10.0

What do the screens show for `COc1ccc(NC(=O)C2CCCN(S(=O)(=O)c3ccc(-n4cnnn4)cc3)C2)cc1` (stereo not drawn)?
Beta2AR agonist: 17.1; Bfl-1 A1 inh: -0.3; Dyrk1A ADPGlo: -1.8; dFosB act: 3.6

How did CN(C)S(=O)(=O)c1ccc2c(c1)C(=NO)c1cc(S(=O)(=O)N(C)C)ccc1-2 do in these assays?
Beta2AR agonist: -1.4; Bfl-1 A1 inh: 1.1; Dyrk1A ADPGlo: 4.1; dFosB act: -12.5

How did O=C1/C(=C/c2ccncc2)CCC/C1=C\c1ccncc1 do in these assays?
Beta2AR agonist: 46.8*; Dyrk1A ADPGlo: 6.0; dFosB act: -1.3

Results for CNC(=O)CSc1nnc(NC(=O)C2CC(=O)N(c3ccccc3OC)C2)s1 (stereo not drawn) ?
Beta2AR agonist: 6.5; Bfl-1 A1 inh: 0.2; Dyrk1A ADPGlo: -3.9; dFosB act: -6.6

How did Cc1ccccc1S(=O)(=O)NC(=NCc1ccc(F)cc1)c1ccccc1 do in these assays?
Beta2AR agonist: -3.9; Bfl-1 A1 inh: 0.1; Dyrk1A ADPGlo: -1.4; dFosB act: -6.4

Results for O=C(CCc1nc2ccccc2[nH]1)Nc1ccccc1 ?
Beta2AR agonist: -2.0; Bfl-1 A1 inh: -0.1; Dyrk1A ADPGlo: -7.6; dFosB act: -1.6

What do the screens show for `Cc1ccc2cc3c(N)c4c(C)ccc(C)c4nc3nc2c1`?
Beta2AR agonist: 3.3; Dyrk1A ADPGlo: -2.8; dFosB act: 29.0*

What do the screens show for `COc1ccc(CNC(=O)C2CCN(S(=O)(=O)c3ccc4c(c3)N(C(C)=O)CCO4)CC2)cc1`?
Beta2AR agonist: -1.5; Bfl-1 A1 inh: 1.3; Dyrk1A ADPGlo: 5.9; dFosB act: -6.6

What do the screens show for `CCOc1ccc(S(=O)(=O)N2CCN=C2c2ccccc2)cc1`?
Beta2AR agonist: -3.6; Bfl-1 A1 inh: 0.0; Dyrk1A ADPGlo: 0.8; dFosB act: 0.3

What do the screens show for `COc1nc(Nc2ccc([N+](=O)[O-])cc2)nc(NC2CCCCC2)n1`?
Beta2AR agonist: -12.9; Bfl-1 A1 inh: 1.4; Dyrk1A ADPGlo: -5.2; dFosB act: 28.9*

How did CCc1ccc2c(c1)/C(=C/C(=O)c1cccs1)C(=O)N2 do in these assays?
Beta2AR agonist: 78.1*; Bfl-1 A1 inh: 0.4; Dyrk1A ADPGlo: -3.1; dFosB act: -14.1

What do the screens show for `Nc1ccc(OCCCc2c(N)nc(N)nc2N)cc1`?
Beta2AR agonist: -6.7; Bfl-1 A1 inh: -1.2; Dyrk1A ADPGlo: -2.8; dFosB act: 21.2*

What do the screens show for `O=C(CNC(=S)N(Cc1ccccc1Cl)C1CCCC1)NCCN1CCOCC1`?
Beta2AR agonist: -3.7; Bfl-1 A1 inh: -0.4; dFosB act: -2.5

What do the screens show for `Cc1cc(N2CCN(C)CC2)nc2ccc(NC(=S)NCCN3CCc4ccccc4C3)cc12`?
Beta2AR agonist: 26.3; Bfl-1 A1 inh: 0.9; Dyrk1A ADPGlo: 5.6; dFosB act: 34.7*

How did O=C(CN1C(=O)S/C(=C\c2cccc(Cl)c2)C1=O)NC1C=CS(=O)(=O)C1 (stereo not drawn) do in these assays?
Beta2AR agonist: -3.6; Bfl-1 A1 inh: -0.7; dFosB act: -3.2

Results for Cc1ccc(NC(=O)Nc2ccc(Cl)cc2)c(Br)c1 ?
Beta2AR agonist: 3.4; Bfl-1 A1 inh: -0.6; Dyrk1A ADPGlo: -2.2; dFosB act: 2.5

How did CCN(CC)c1ccc2c(-c3ccc(S(=O)(=O)O)cc3S(=O)(=O)[O-])c3ccc(=[N+](CC)CC)cc-3oc2c1 do in these assays?
Beta2AR agonist: -12.0; Bfl-1 A1 inh: -0.3; Dyrk1A ADPGlo: 11.4; dFosB act: 62.9*

How did CS(=O)(=O)c1ccc(S(=O)CC(=O)OCc2ccccc2)c([N+](=O)[O-])c1 (stereo not drawn) do in these assays?
Beta2AR agonist: 43.7*; Dyrk1A ADPGlo: 1.5; dFosB act: 0.5

How did CCN(CC)c1ccc(NC2=C(Cl)C(=O)c3ccccc3C2=O)cc1 do in these assays?
Beta2AR agonist: 74.3*; Bfl-1 A1 inh: inconclusive; Dyrk1A ADPGlo: 3.2; dFosB act: -1.5

How did NC(=O)C1CCN(C(=O)c2ccc3c(=O)n(Cc4ccco4)c(SCC(=O)c4ccc(F)cc4)nc3c2)CC1 do in these assays?
Bfl-1 A1 inh: 0.7

How did COc1ccc(-c2sc3ccc(N4CCOCC4)cc3c2C#CCCO)cc1 do in these assays?
Beta2AR agonist: 25.4; Bfl-1 A1 inh: -0.6; Dyrk1A ADPGlo: 1.1; dFosB act: -5.1

High-throughput results from PubChem BioAssay.
